The source of these data is PubChem BioAssay AID651593 (National Center for Advancing Translational Sciences (NCATS), 2012).

The campaign covered roughly 1,100 compounds. About 860 (78%) were called active. About 19% were inconclusive and are not listed. Calls come from the whole dose curve; as a rule, active = well fitted activation curve with a large enough effect; inconclusive = small, poorly fitted or top-dose-only effect; inactive = flat fitted curve, though single readings scatter. The set was probably picked from earlier hits. The list shows a part of the results.
Potency is the fitted concentration of half-maximal effect.

This test in a line: qHTS of Nrf2 Activators: Hit Validation in Primary Assay. For activation: 0% is about no effect. Note: nearly all actives have a fitted effect of over 70% in size. Particulars: Nrf2/ARE reporter cell assay; Potency: activation; series mostly up to 46.1 µM; activation: at the top concentration. Summed up:
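Luminescence from Steady-Glo lysis reagent, read after 30 min, reported ARE-luciferase activity in AREc32_fluc stable cells. Compounds were tested at several concentrations, incubated 24 h at 37 °C with 5% CO2 following overnight seeding.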
A general note: qHTS replaces the single test concentration by a dilution series.
Regarding `Cc1cccc(N=C2NC(=O)S/C2=C\c2ccco2)c1`, the Potency is 3.26 µM (active).
As for `Cc1sc2ncnc(NCc3ccco3)c2c1C`, the Potency was 3.66 µM (active).
Same read-out and setting: the figure for `Cc1ccc(S(=O)(=O)c2nc(S(C)(=O)=O)sc2N2CCC(O)CC2)cc1` is 9.2 µM (active).
As to `Cc1ccc2nc(N(CCN(C)C)C(=O)/C=C/c3cccs3)sc2c1`, the Potency was 4.61 µM (active).
In the case of `CCn1c(=O)c([N+](=O)[O-])c(NCc2ccco2)c2ccccc21`, the Potency is 5.8 µM (active).
As for `c1coc(-c2cnc3ccccc3n2)c1`, the Potency is 5.17 µM (active).
For the molecule `O=C(NNC(=O)c1sccc1-n1cccc1)c1cccc(Cl)c1`, the Potency is 2.59 µM (active).
As for `O=C(Nc1cccn2ncnc12)c1cccc(C(F)(F)F)c1`, the Potency is 18.4 µM (active).
Same read-out and setting: the figure for `O=C(CSc1nnc(-c2ccco2)c(-c2ccco2)n1)c1ccccc1` is 5.17 µM (active); for `Cn1nc(C(=O)Nc2c(-c3ccccc3)nc3sccn23)c2ccccc2c1=O` it is 9.2 µM (active); for `CCCn1nc([N+](=O)[O-])c(C(C#N)c2nc3ccccc3s2)c(Cl)c1=O` (configuration not stated) it is 2.31 µM (active).
Same read-out and setting: under `Fc1ccc2nncc(SCc3ccccc3Cl)c2c1` stands 2.06 µM (active).
Consider `Nc1nc(/C=C/c2ccc(F)cc2)nc(-c2ccccc2O)n1`, for which the Potency was 2.59 µM (active).
Same read-out and setting: under `Clc1ccc(Br)cc1-c1nc(-c2ccncc2)no1` stands 4.61 µM (active); under `c1ccc(-c2nc3c4ccccc4ccn3c2Cc2ccsc2)cc1`, 5.8 µM (active).
For `CCCCC1C(=O)N(c2ccccc2)N(c2ccc(O)cc2)C1=O` (configuration not stated), the “activation” value is 4.73% (inactive).
For `O=C(Nc1ccc(F)cc1F)c1cc(-c2ccco2)nc2ccccc12`, the Potency was 0.731 µM (active).
On the same count and under the same terms, under `CCCNC(=O)c1ccc(S(=O)(=O)c2ccc(OC)cc2)c([N+](=O)[O-])c1` stands 3.66 µM (active); under `CSc1nsc(SC)c1C(=O)Nc1ccc(Cl)cc1`, 4.61 µM (active); under `O=C(Nc1nc2c(Cl)cccc2s1)c1ccc([N+](=O)[O-])o1`, 3.66 µM (active).
The same measure, in the same setting: the figure for `CCc1nnc(NC(=O)/C=C/c2ccco2)s1` is 6.51 µM (active).
Still for that read-out and setting: under `CC(=O)Nc1ccc(S(=O)(=O)c2ccnc3cc(Cl)ccc23)cc1` stands 14.6 µM (active); under `O=C1N/C(=N\N=C\c2ccco2)SC1Cc1ccccc1[N+](=O)[O-]` (configuration not stated), 2.06 µM (active).
For `S=c1[nH]nc(COc2ccccc2)n1/N=C/C(Cl)=C/c1ccccc1`, the Potency is 4.61 µM (active).
Same read-out and setting: under `CS(=O)(=O)Nc1ccc(C(=O)Nc2cccc([N+](=O)[O-])c2)cc1` stands 7.31 µM (active).
Still for that read-out and setting: under `Cc1ccccc1NC(=O)/C(C#N)=C/c1ccsc1` stands 4.11 µM (active).
On to `O=C(Nc1cccc(F)c1)c1ccco1`, for which the “activation” value was 21.9% (inactive).
On to `CC(C)=NNc1cnnc2ccc([N+](=O)[O-])cc12`, for which the Potency is 18.4 µM (active).
The same measure, in the same setting: under `O=C(N/N=C/C(Br)=C/c1ccccc1)c1ccc([N+](=O)[O-])cc1` stands 18.4 µM (active); under `O=c1oc2ccc(Cl)cc2nc1/C=C(\O)c1cccs1`, 14.6 µM (active); under `Oc1ccccc1C1CC(c2cccs2)=NC(c2ccc(Cl)cc2)N1` (configuration not stated), 13 µM (active).
On the same count and under the same terms, under `COc1ccccc1-c1nnc(NC(C)=O)s1` stands 20.6 µM (active); under `C/C(=N\NC(=S)Nc1cccc(C)c1)c1ccco1`, 2.31 µM (active).
The same measure, in the same setting: the figure for `c1ccc(N=NC2=NN(c3ccccc3)CS2)cc1` is 5.8 µM (active); for `O=c1[nH]c(O)c(/C=C2\C=Nc3ccc(Br)cc32)[nH]1` it is 8.2 µM (active); for `C/C(=N\NC(=O)c1cccc(S(=O)(=O)N2CCCC2)c1)c1ccco1` it is 2.31 µM (active).
In the case of `O=[N+]([O-])c1cccc(-c2cn(-c3ccccc3)c(=S)[nH]2)c1`, the “activation” value was 18.7% (inactive).
With `Cc1cc(NC(=S)NC(=O)c2ccco2)c2ccccc2n1`, the Potency is 2.59 µM (active).
With `COc1cccc(C(=O)Nc2cc(Cl)c(O)c(Cl)c2)c1`, the Potency is 5.17 µM (active).
On the same count and under the same terms, under `Cc1cccc(-c2n[nH]c(=S)n2/N=C/C=C/c2ccco2)c1` stands 2.06 µM (active); under `O=[N+]([O-])c1ccc(Cl)c(/C=N/n2c(-c3ccncc3)n[nH]c2=S)c1`, 11.6 µM (active).
`CNc1ccc(-c2nc(-c3ccco3)no2)cc1[N+](=O)[O-]`: the Potency was 1.84 µM (active).
In the case of `O=C(N=Nc1c(O)[nH]c2ccccc12)c1ccco1`, the Potency is 2.31 µM (active).
In the case of `C[n+]1c2n(c3ccccc31)N=C(c1ccccc1)CS2`, the Potency is 2.91 µM (active).
`O=C(Cn1cnc2ccccc21)N/N=C/C(Br)=C/c1ccccc1`: the Potency is 20.6 µM (active).
`Cc1ccccc1NC(=O)/C(C#N)=C\c1ccsc1`: the Potency is 3.66 µM (active).
Same read-out and setting: under `CCOC(=O)c1ccccc1N/C=C/C(=O)c1cccs1` stands 2.31 µM (active).
Still for that read-out and setting: under `COc1ccc(O)c(-c2cc(-c3ccccc3Cl)[nH]n2)c1` stands 2.91 µM (active).
On the same count and under the same terms, under `S=c1[nH]nc(-c2ccncc2)n1/N=C/C=C/c1ccco1` stands 8.2 µM (active); under `C/C(=N\Nc1ccc(F)cc1F)c1ccc(Br)s1`, 16.4 µM (active); under `Oc1ccccc1C=NN=Cc1c(O)ccc2ccccc12`, 3.66 µM (active).
As for `CN(C)CCN(C(=O)/C=C/c1cccs1)c1nc2ccc(F)cc2s1`, the Potency is 2.06 µM (active).
As to `O=C1c2cccc3cccc(c23)C(=O)N1CCCN(C(=O)c1cccs1)c1cccc(F)c1`, the Potency is 2.31 µM (active).
With `C/C(=N\NC(=O)c1cccc(S(=O)(=O)Nc2cccc(Cl)c2)c1)c1cccs1`, the “activation” value was 29.6% (inactive).
`Cc1ccc(O)c(NC(=O)c2cccc(NC(=O)c3ccco3)c2)c1`: the Potency is 2.59 µM (active).
As to `CNc1ccc(Br)cc(C(=O)/C=C/c2cccc(Cl)c2Cl)c1=O`, the Potency is 1.84 µM (active).
In the case of `O=C(CSc1ccc(-c2ccco2)nn1)N1CCCCC1`, the Potency is 1.84 µM (active).
As for `O=C(Nc1nc2ccccc2[nH]1)c1ccc(Cl)c([N+](=O)[O-])c1`, the Potency was 20.6 µM (active).
Take `COc1ccc([C@H]2Cc3cccc(O)c3C(=O)O2)cc1O`: the “activation” value was 4.39% (inactive).
As for `CC(=O)Nc1cc(-c2ccsc2)cn2c(-c3ccc(F)cc3)cnc12`, the Potency was 5.17 µM (active).
On the same count and under the same terms, under `O=[N+]([O-])c1cccc2ccc(/C=C/c3ccc(F)cc3)nc12` stands 1.84 µM (active).
With `COC(=O)c1ccccc1NC(=O)/C=C/c1ccco1`, the Potency was 0.411 µM (active).
Still for that read-out and setting: the figure for `C[C@H]1CCC[C@]2(C)C[C@H]3OC(=O)C(CN4CCCCCC4)[C@H]3C=C12` (some centres not stated) is 5.8 µM (active); for `CC(=O)OC1(C(C)=O)CCC2C3CC(C(F)(F)F)C4=CC(=O)CCC4(C)C3CCC21C` (configuration not stated) it is 4.61 µM (active).
The same measure, in the same setting: under `COc1cc(OC)c(NC(=O)c2ccco2)cc1Cl` stands 13 µM (active); under `O=C(NCCc1ccccn1)c1c(-c2ccsc2)sc2ccccc12`, 2.31 µM (active).
In the case of `O=C(NC1CCCCC1)N(c1ccccc1)c1nnc(-c2cccc([N+](=O)[O-])c2)s1`, the Potency was 7.31 µM (active).
On to `O=C1C(=Cc2cccc(Cl)c2)Cc2ccccc21`, for which the Potency is 4.61 µM (active).
Same read-out and setting: the figure for `COC(=O)[C@@]1(Sc2ccc(C)cc2)CC(=O)N(C(=O)/C=C/c2ccccc2)[C@@H]1c1ccccc1` is 3.66 µM (active).
On to `CCCc1nc([N+](=O)[O-])c(S(=O)(=O)c2ccccc2)n1CC(C)C`, for which the Potency was 3.26 µM (active).
`O=c1oc2ccccc2cc1-c1csc(Nc2ccc(O)cc2)n1`: the Potency was 4.61 µM (active).
On the same count and under the same terms, the figure for `O=c1oc2ccccc2cc1-c1nc2c(s1)CCc1ccccc1-2` is 3.26 µM (active); for `O=C(Nc1cccc([N+](=O)[O-])c1)Nc1cccs1` it is 18.4 µM (active).
The same measure, in the same setting: under `CCOC(=O)C(=Cc1ccccc1OC)C(=O)OCC` stands 16.4 µM (active); under `O=[N+]([O-])c1ccc(Cl)cc1C=NNc1ccccn1`, 3.26 µM (active).
For `C(=N\Nc1nc2ccccc2[nH]1)/c1c[nH]c2ccccc12`, the Potency is 16.4 µM (active).
On the same count and under the same terms, the figure for `O=[N+]([O-])c1cc2c(cc1Br)-c1ccccc1C2` is 2.31 µM (active); for `O=C(NC(=S)Nc1ccc(Br)cn1)c1cccs1` it is 2.91 µM (active).
On the same count and under the same terms, under `Cc1ccc(NC(=O)/C=C/c2ccc([N+](=O)[O-])s2)cc1` stands 2.31 µM (active); under `Nc1nccc(/C=C/c2c(F)cccc2Cl)n1`, 9.2 µM (active); under `O=C(N/N=C/C=C/c1ccco1)c1cnccn1`, 9.2 µM (active).
On the same count and under the same terms, under `Cc1cccc(NC(=S)NC(=O)c2cccs2)n1` stands 8.2 µM (active).
In the case of `COc1ccc(NC(=O)c2cc(-c3cccs3)on2)c(OC)c1`, the Potency is 1.3 µM (active).
On the same count and under the same terms, the figure for `Cc1csc(-c2ccc3cc(Cl)cc(Cl)c3n2)n1` is 2.59 µM (active); for `S=C(NNc1ccc2ccccc2c1)NC1CCCCC1` it is 13 µM (active).
The same measure, in the same setting: the figure for `CC(=O)Nc1ccc(O)c(-c2nc3ccccc3s2)c1` is 2.06 µM (active); for `Cc1ccc2[nH]c(=O)c3cc(C(=O)N(C)Cc4ccco4)sc3c2c1` it is 11.6 µM (active).
Same read-out and setting: the figure for `CCC/C(=N\NC(=O)c1ccco1)c1ccc(Cl)s1` is 5.17 µM (active).
As to `COC(=O)c1sccc1NC(=O)c1cccc(OC)c1`, the Potency is 7.31 µM (active).
With `Cc1c(Cl)cccc1N=c1c([N+](=O)[O-])nn(-c2ccccc2)n1O`, the Potency was 2.31 µM (active).
For the molecule `COCCN(C(=O)c1ccco1)c1nc(-c2ccccc2)cs1`, the Potency was 20.6 µM (active).
Same read-out and setting: under `O=[N+]([O-])c1cnccc1-n1nnc2ccccc21` stands 18.4 µM (active); under `O=[N+]([O-])c1cccc(-c2cnc3ccccc3n2)c1`, 6.51 µM (active).
The same measure, in the same setting: the figure for `O=C(Cn1ncc(Cl)c(Cl)c1=O)NC1CCS(=O)(=O)C1` (configuration not stated) is 6.51 µM (active); for `COc1ccc(OC)c(C(=O)Nc2c(O)ccc3ccccc23)c1` it is 5.8 µM (active); for `Cc1ccccc1/C=C1\C(=O)Nc2ccc(F)cc21` it is 5.17 µM (active).
`Cc1ccsc1/C=N/N=C1\C(=O)Nc2ccccc21`: the Potency was 7.31 µM (active).
In the case of `CCCCn1c(O)c(N=Nc2ccccn2)c2ccccc21`, the Potency was 2.91 µM (active).
On to `O=C(/C=C/c1ccccc1[N+](=O)[O-])N1CCc2ccccc2C1`, for which the Potency is 20.6 µM (active).
Same read-out and setting: the figure for `COc1ccc(-c2nnc3c4ccccc4c(C)nn23)cc1` is 3.66 µM (active); for `CCOC(=O)c1sc(NC(=O)c2ccccc2F)c(C(N)=O)c1C` it is 2.31 µM (active).
The same measure, in the same setting: the figure for `Cc1nc2sc(C(=O)c3ccccc3)c(N)c2c2c1CCCC2` is 3.66 µM (active); for `Cc1c(CN(C)C)c2c(n1C)C(=O)c1ccc(Br)cc1-2` it is 5.17 µM (active); for `N#Cc1c(-c2ccco2)cc(-c2ccccc2)[nH]c1=O` it is 1.64 µM (active).
For `Cc1ccc(Cn2c(/C=C/c3ccco3)nc3ccccc32)cc1`, the Potency is 2.31 µM (active).
The same measure, in the same setting: the figure for `Nc1nccc(-c2ccc(-n3cccc3)cc2)n1` is 13 µM (active).
Still for that read-out and setting: the figure for `Oc1ccccc1-c1csc(-c2ccccc2)n1` is 7.31 µM (active).
